Rango complex inh: Rango-importin beta binding inhibition; Q14974; Rango CFP/YFP FRET sensor + importin beta, 45 min; Potency, µM (series often up to 92.2 µM), inactives show at the top dose inhibition of complex formation; actives 0.031% (n = 340,000); AID 540263;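 note: 0% = DMSO wells and 100% = buffer wells lacking importin beta; nearly all actives have a fitted effect of over 15% in size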
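Inhibition scored from the CFP 486 nm/YFP 530 nm FRET ratio 45 min after adding 0.125 microM importin beta to 50 nM Rango biosensor preincubated 5 min with compound (room temperature, PBS with DTT, Tween-20, BSA). No-importin wells as positive control.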
Rango dissoc inh: prevents RanGTP from dissociating the Rango-importin beta complex; Biochemical FRET Rango-importin beta, RanGTP-induced dissociation; AID 540253; actives 0.071% (n = 340,000); O95149+P62826; Potency, µM (top dose mostly 46.1 µM), inactives show at the top dose activity change, negative = inhibition; note: % of control where 0% means no effect; nearly all actives have a fitted effect of over 45% in size
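Recombinant Rango FRET biosensor (EYFP–snurportin 1 IBB–cerulean CFP10) at 0.1 uM premixed with 0.25 uM importin beta in PBS, 1 mM DTT, 0.02% Tween-20, 0.1% BSA. Compound added 5 min; RanGTP-RCC1 (0.6 uM Ran, 2 mM GTP, 0.2 uM RCC1) then triggers release, read at 45 min.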
gsp ag: gsp mutant agonism; gsp mutant cells, cAMP HTRF, 30 min; Potency, µM (highest dose often 76.9 µM), inactives show top-dose activation (cAMP increase), most hits filed as activators; actives 0.13% (n = 340,000); AID 624287; active = well fitted activation curve with a large enough effect; inconclusive = small, poorly fitted or top-dose-only effect, or another doubt; inactive = no such curve, though single readings can be large or run the other way; cell line not stated here;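 note: phosphodiesterase inhibitor Ro 20-1724 added with compounds to block cAMP breakdown; nearly all actives have a fitted effect of over 60% in size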
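Cells stably selected in G418 were plated at 2000/well, grown 16-24 hr, then given compounds in DMSO with the PDE inhibitor […] (300 uM solution added) for 30 min at 37C; cAMP was read by HTRF.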
gsp antagonist: antagonizes gsp, the McCune-Albright syndrome mutation; actives 0.4% (n = 340,000); gsp-mutant cells, cAMP HTRF, 30 min; Potency, µM (series often up to 76.9 µM), inactives show at the highest dose activity change, negative = inhibition, most hits filed as inhibitors; calls by dose curve; cell line not stated here;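 note: intracellular cAMP measured with PDE inhibitor Ro 20-1724 present during compound exposure; % is set by controls: 0 for no effect and ±100 for the full control effect; nearly all actives have a fitted effect of over 65% in size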
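Cells in G418 medium, seeded 16-24 h, 37C; buffer exchange to DPBS + 1 mM CaCl2, 0.5 mM MgCl2, 0.05% BSA; cpds in DMSO + […] (300 uM stock), 30 min 37C; HTRF cAMP detection.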
ASM inhibitor: blocks human secretory acid sphingomyelinase; Potency, µM (top dose mostly 57.5 µM), without a hit: at the highest dose activity change, negative = inhibition, usual class: inhibitors; P17405; placental ASM, HMU-PC fluorogenic substrate, 60 min; actives 0.006% (n = 340,000); active = well fitted inhibition curve with a large enough effect; inconclusive = small, poorly fitted or top-dose-only effect; inactive = no such curve, though single readings can be large or run the other way
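Fluorogenic HMU-PC substrate (9 uM final) is turned over by placental ASM in 60 min at 37 C after a 10 min compound preincubation. Reaction ended by alkaline stop (pH 10), with fluorescence read at 386/447 nm.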
The depositor's hits bear a star; i = inactive; ? = inconclusive; . = no result given; [ ] = dose if it differs, or a comment. Shown are actives, neighbours in structure and some others; about 0.67% of the full set was active somewhere. Unless noted, calls come from the whole dose curve. Potency is the fitted concentration of half-maximal effect.

SMILES	Rango complex inh	Rango dissoc inh	gsp ag	gsp antagonist	ASM inhibitor
Cc1cc(NC(=O)c2ccc(Br)o2)ccc1NC(=O)c1ccco1	-2.9%	0.8%	11.0%	-10.3%	0.4%
COc1cccc(-c2cc3c(=O)n(-c4ccccc4)c(=S)[nH]c3s2)c1	-0.2%	-1.2%	11.2µM*	18.9%	13.1%
COc1ccc(C2/C=C\CN(Cc3ccc(N(C)C)cc3)CC(=O)N2Cc2ccc(F)cc2)cc1 (stereo not drawn)	-1.6%	6.0%	.	-18.4%	-4.5%
OCCC1CN(Cc2cccc3c2OCO3)CCN1C1CCCC1 (stereo not drawn)	-4.5%	-14.5%	-17.3%	4.8%	1.1%
COC(=O)C(Cc1ccccc1)NC(=O)c1cc(=O)[nH]c2ccccc12 (stereo not drawn)	-0.5%	7.8%	-14.1%[15.4 µM]	.	-5.6%
CC(C(=O)O)n1nc2ccccc2n1 (stereo not drawn)	-5.1%	1.0%	4.0%	2.3%	-0.3%
CCOc1ccc(CN2CCC(Cc3ccccc3)CC2)cc1	0.6%	?	-24.8%	-3.5%	-0.3%
COc1cccc(C2/C(=C(\O)c3ccc4c(c3)OCCO4)C(=O)C(=O)N2c2nnc(C)s2)c1 (stereo not drawn)	?	?	8.91µM*	-9.7%	-1.9%
Cn1c2ccccc2c(=O)c2ccc(NCCc3cccs3)cc21	?	?	.	?	i
CCn1c(=NC(=O)CS(=O)(=O)c2ccc(C)cc2)sc2cccc(OC)c21	-0.6%	-0.6%	4.5%	35.5µM*	-0.4%
CCOc1ccc(C(=O)OC(C)CN2CCN(C)CC2)cc1 (stereo not drawn)	1.0%	1.1%	11.4%[15.4 µM]	6.4%	4.7%
N=c1c(C(=O)NC2CCCC2)cc2c(=O)n3ccccc3nc2n1CCCN1CCOCC1	?	?	26.4%[15.4 µM]	-19.8%	i
CC(C)=CCc1c(O)cc2oc3c(CC=C(C)C)c(O)c(O)c(CC=C(C)C)c3c(=O)c2c1O	?	?	?	31.6µM*	-9.9%
O=C(Nc1ccc(N2CCN(C(=O)c3ccccc3)CC2)cc1)c1cc2ccccc2o1	0.6%	8.8%	-9.7%	35.5µM*	40.4%
COc1ccc(/C=N/NC(=O)c2[nH]c3ccc(Cl)cc3c2-c2ccccc2)c(C(=O)O)c1OC	0.4%	0.7%	-12.4%[15.4 µM]	11.0%	14.1µM*
Cc1ccccc1NC(=O)/C=C/c1ccc([N+](=O)[O-])s1	?	0.651µM*[inhibitor]	0.2%	4.2%	-0.6%
C#CCOc1ccc(/C=C2/C(=O)NN(c3ccc(F)cc3)C2=O)cc1OC	-1.1%	0.0%	12.9%	-17.7%	-1.3%
CCCc1cc(=O)oc2cc(OC(=O)CN3C(=O)NC4(CCCC4)C3=O)ccc12	?	11.6µM*	-1.3%	5.0%	.
O=C(NCc1cccnc1)Nc1ccc(Cl)cc1	0.4%	21.7%	29.2%	11.2µM*	0.5%
O=C(Oc1ccc2c3c(c(=O)oc2c1)CCCC3)c1cccs1	-6.7%	?	?	1.7%	468.9%
Cc1ccc(S(=O)(=O)N2CCC(C(=O)OCC(=O)Nc3cc(S(C)(=O)=O)ccc3Cl)CC2)cc1C	1.5%	-19.2%	-11.7%	-14.5%	2.0%
CN1C(=O)C(N=Nc2ccc([N+](=O)[O-])cc2)SC1=S (stereo not drawn)	-3.6%	0.4%	?	31.6µM*	-6.1%
Nc1ccc(-c2nc3cc(N)ccc3o2)cc1	-0.4%	15.4%	?	15.3%	i
NC1=NC(c2ccc(Cl)cc2)C(C(=O)c2ccccc2)N1 (stereo not drawn)	-3.7%	-16.4%	15.2%	-1.9%	3.1%
COc1cc(C(C)=O)ccc1OCC(=O)Nc1ccc(C)c(S(=O)(=O)N2CCCCCC2)c1	4.7%	26.5%	3.5%	31.6µM*	-8.8%
SMILES	Rango complex inh	Rango dissoc inh	gsp ag	gsp antagonist	ASM inhibitor
O=C(CSCC(=O)Nc1nc(-c2ccc3c(c2)OCO3)cs1)Nc1nccs1	2.9%	0.2%	5.9%	31.6µM*	-12.8%
CCC(C)n1nccc1NC(=O)C(C)OC(=O)c1cc2ccccc2[nH]1 (stereo not drawn)	-2.3%	10.4%	-5.1%	-13.2%	-14.1%
CCC1(CC)Cc2ccccc2-c2nc(NN)[nH]c(=O)c21	1.4%	-6.5%	6.2%[15.4 µM]	-18.9%	85.2%
COc1cc(C(C)=O)ccc1OCC(=O)Nc1ccc(S(=O)(=O)N2CCCCC2)cc1	.	.	-72.1%	.	.
Cc1ccc(NC(=O)CSc2nnc(Cc3cccn3C)n2-c2ccc(F)cc2)c(C)c1	-0.2%	-4.9%	13.1%	50.1µM*	0.0%
O=C(Cc1ccccc1)NNC(=O)c1ccccc1C(=O)O	-2.5%	-0.6%	?	11.2µM*	-3.3%
CCN(CC)CCN(C)C1CCC(c2ccccc2)CC1 (stereo not drawn)	-0.9%	5.9%	-40.9%	19.7%	4.2%
CC(OC(=O)CN(C)S(=O)(=O)c1ccc(Cl)cc1)C(=O)Nc1cccc(Cl)c1 (stereo not drawn)	-7.6%	-17.2%	7.8%	39.8µM*	-7.6%
CCS(=O)(=O)Nc1ccc(C2=NN(C(=O)c3ccccc3)C(c3cccs3)C2)cc1 (stereo not drawn)	4.2%	-5.2%	5.6%	28.2µM*	-9.4%
CCOC(=O)c1coc(C(=O)OCC)c1C(=O)OCC	3.4%	20.1%	-21.0%	10.6%	5.9%
O=C(Nc1ccc([N+](=O)[O-])cc1Cl)c1cc(Cl)ccc1O	0.2%	4.3%	.	2µM*	-2.6%
CCCn1nc(C(=O)OCC(=O)c2ccc3c(c2)NC(=O)CO3)c2ccccc2c1=O	-1.6%	-7.7%	-2.0%	6.31µM*	-1.2%
Cc1sc2nc(SCc3ccc(C(=O)O)cc3)n(Cc3ccco3)c(=O)c2c1C	1.6%	-4.8%	-9.2%[15.4 µM]	25.1µM*	0.2%
CC(=O)c1cccc(NC(=O)/C=C/c2ccc([N+](=O)[O-])s2)c1	?	?	18.3%[15.4 µM]	.	-1.2%
CCC1(CC)Cc2ccccc2-c2[nH]c(=S)[nH]c(=O)c21	-0.2%	-11.6%	6.31µM*	11.5%	-0.4%
CCN(CC)S(=O)(=O)c1ccc(OC)c(NC(=O)COc2ccc3c(C)cc(=O)oc3c2)c1	-4.2%	-5.0%	8.91µM*	-49.4%	89.3%
COc1ccccc1NC(=O)C(C)OC(=O)c1cc2ccccc2[nH]1 (stereo not drawn)	0.4%	-5.5%	-7.5%	35.5µM*	-9.2%
COc1cccc(CC(NC(C)=O)C(=O)NC2CCN(S(=O)(=O)c3ccc(NC(C)=O)cc3)CC2)c1 (stereo not drawn)	3.6%	2.1%	14.5%[15.4 µM]	2.8%	5.5%
COc1ccc(S(=O)(=O)N2CCCCC2)cc1NC(=O)CCC(=O)N1CCC(c2ccccc2)=N1	2.2%	-6.2%	-16.8%	-1.5%	-2.7%
O=C1NC(=S)N/C1=C\c1ccc(N2CCOCC2)cc1	?	8.2µM*	-15.7%	20.4%	4.0%

High-throughput results from PubChem.
